According to PubChem BioAssay AID1159580 (chemical genetic matrix, 2015):
About 2,000 (36%) of roughly 5,500 compounds were called active. Inconclusive results (about 18%) are left out. This is one part of the list. Unmarked numbers belong to inactive results. No stated cut-off is given here; in the data, active means normalized growth mostly below about 0.91 (no sharp cut-off); inconclusive means no clear call, values can overlap the other calls; inactive means mostly above about 0.92.

Assay: chemical genetic growth profiling, strain panel (AID 1159580);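 further: tested at 20 µM; growth read once vehicle control cultures reached saturation at 30 °C; 1 = growth at the plate median or of vehicle wells; lower values mean less growth of the strain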
Details: growth OD
[1] = S. cerevisiae deletion strains, locus YAL013W, strain DEP1, hits give low values
[2] = S. cerevisiae deletion strains, locus YBR229C, strain ROT2, hits give low values
[3] = S. cerevisiae deletion strains, locus YDL101C, strain DUN1, hits give low values
[4] = S. cerevisiae deletion strains, locus YDL134C, strain PPH21, hits give low values
[5] = S. cerevisiae deletion strains, locus YDR150W, strain NUM1, hits give low values
[6] = S. cerevisiae deletion strains, locus YEL061C, strain CIN8, hits give low values
[7] = S. cerevisiae deletion strains, locus YGR078C, strain PAC10, hits give low values
[8] = S. cerevisiae deletion strains, locus YGR229C, strain SMI1, hits give low values
[9] = S. cerevisiae deletion strains, locus YHR030C, strain SLT2, hits give low values
[10] = S. cerevisiae deletion strains, locus YHR087W, strain rtc3, hits give low values
[11] = S. cerevisiae deletion strains, locus YJR043C, strain POL32, hits give low values
[12] = S. cerevisiae deletion strains, locus YJR075W, strain HOC1, hits give low values
[13] = S. cerevisiae deletion strains, locus YLR039C, strain RIC1, hits give low values
[14] = S. cerevisiae deletion strains, locus YLR058C, strain SHM2 (second series), hits give low values
[15] = S. cerevisiae deletion strains, locus YLR085C, strain ARP6, hits give low values
[16] = S. cerevisiae deletion strains, locus YLR262C, strain YPT6, hits give low values
[17] = S. cerevisiae deletion strains, locus YML094W, strain GIM5, hits give low values
[18] = S. cerevisiae deletion strains, locus YMR219W, strain ESC1, hits give low values
[19] = S. cerevisiae deletion strains, locus YMR263W, strain SAP30, hits give low values
[20] = S. cerevisiae deletion strains, locus YNL128W, strain TEP1, hits give low values
[21] = S. cerevisiae deletion strains, locus YNL153C, strain GIM3, hits give low values
[22] = S. cerevisiae deletion strains, locus YNL298W, strain CLA4 (second series), hits give low values
[23] = S. cerevisiae deletion strains, locus YNL322C, strain KRE1, hits give low values
[24] = S. cerevisiae deletion strains, locus YNR030W, strain Alg12, hits give low values
[25] = S. cerevisiae deletion strains, locus YOL006C, strain TOP1, hits give low values
[26] = S. cerevisiae deletion strains, locus YPL055C, strain LGE1, hits give low values
[27] = S. cerevisiae deletion strains, locus YPL241C, strain CIN2, hits give low values
[28] = S. cerevisiae deletion strains, locus YPR135W, strain CTF4, hits give low values
[29] = S. cerevisiae strains, strain wild type, hits give low values
[30] = S. cerevisiae deletion strains, locus YKL190W, strain CNB1, hits give low values

## CCCCCc1ccc(C(=O)O/N=C\c2c(Cl)cccc2Cl)cc1
[1]
  normalized growth: 0.966
[2]
  normalized growth: 0.941
S. cerevisiae deletion strains, locus YCL061C, strain MRC1, hits give low values
  normalized growth: 0.933
[3]
  normalized growth: 1.01
[4]
  normalized growth: 0.936
[5]
  normalized growth: 1.01
[6]
  normalized growth: 0.902 (active)
[7]
  normalized growth: 0.959
[8]
  normalized growth: 0.929 (active)
[9]
  normalized growth: 1.01
[10]
  normalized growth: 0.939
[11]
  normalized growth: 0.962
[12]
  normalized growth: 0.982
[13]
  normalized growth: 0.84
[14]
  normalized growth: 0.943
[15]
  normalized growth: 0.943
[16]
  normalized growth: 0.82
[17]
  normalized growth: 0.98
[18]
  normalized growth: 0.95
[19]
  normalized growth: 1.03
[20]
  normalized growth: 0.962
[21]
  normalized growth: 0.92 (active)
[22]
  normalized growth: 0.969
[23]
  normalized growth: 0.947
[24]
  normalized growth: 0.958
[25]
  normalized growth: 0.796
[26]
  normalized growth: 0.943
[27]
  normalized growth: 0.963
[28]
  normalized growth: 1.07
[29]
  normalized growth: 0.919

## O=[N+]([O-])c1cnc(Sc2n[nH]c(-c3cccs3)n2)s1
[1]
  normalized growth: 0.488 (active)
[2]
  normalized growth: 0.258 (active)
[3]
  normalized growth: 0.23 (active)
[5]
  normalized growth: 0.347 (active)
[6]
  normalized growth: 0.612 (active)
[7]
  normalized growth: 0.214 (active)
[8]
  normalized growth: 0.974
[9]
  normalized growth: 0.312 (active)
[10]
  normalized growth: 0.377 (active)
[11]
  normalized growth: 0.602 (active)
[12]
  normalized growth: 0.224 (active)
[30]
  normalized growth: 0.715 (active)
[13]
  normalized growth: 0.426 (active)
[14]
  normalized growth: 0.404 (active)
[15]
  normalized growth: 0.152 (active)
[16]
  normalized growth: 0.596 (active)
[17]
  normalized growth: 0.573 (active)
[18]
  normalized growth: 0.35 (active)
[19]
  normalized growth: 0.194 (active)
[20]
  normalized growth: 0.876 (active)
[21]
  normalized growth: 0.215 (active)
[22]
  normalized growth: 0.352 (active)
[23]
  normalized growth: 0.927 (active)
[24]
  normalized growth: 0.508 (active)
[26]
  normalized growth: 0.126 (active)
[27]
  normalized growth: 0.36 (active)
[28]
  normalized growth: 0.319 (active)

## N[C@H](C(=O)O)[C@@H]1CC(Cl)=NO1
[1]
  normalized growth: 0.796 (active)
S. cerevisiae deletion strains, locus YBR021W, strain FUR4, hits give low values
  normalized growth: 1.27 [resistant] (active)
[2]
  normalized growth: 0.629 (active)
S. cerevisiae deletion strains, locus YCL029C, strain bik1, hits give low values
  normalized growth: 0.258 (active)
S. cerevisiae deletion strains, locus YDL035C, strain GPR1, hits give low values
  normalized growth: 0.321 (active)
S. cerevisiae deletion strains, locus YDL074C, strain BRE1, hits give low values
  normalized growth: 0.48 (active)
[3]
  normalized growth: 0.23 (active)
[4]
  normalized growth: 0.355 (active)
S. cerevisiae deletion strains, locus YDL185W, strain tfp1, hits give low values
  normalized growth: 0.149 (active)
S. cerevisiae deletion strains, locus YDL192W, strain arf1, hits give low values
  normalized growth: 0.24 (active)
S. cerevisiae deletion strains, locus YDR101C, strain arx1, hits give low values
  normalized growth: 0.287 (active)
[5]
  normalized growth: 0.605 (active)
S. cerevisiae deletion strains, locus YDR162C, strain NBP2, hits give low values
  normalized growth: 0.318 (active)
S. cerevisiae deletion strains, locus YDR318W, strain mcm21, hits give low values
  normalized growth: 0.199 (active)
S. cerevisiae deletion strains, locus YDR388W, hits give low values
  normalized growth: 0.191 (active)
S. cerevisiae deletion strains, locus YDR502C, strain sam2, hits give low values
  normalized growth: 0.2 (active)
[6]
  normalized growth: 0.409 (active)
S. cerevisiae deletion strains, locus YER110C, hits give low values
  normalized growth: 0.451 (active)
S. cerevisiae deletion strains, locus YER155C, strain BEM2, hits give low values
  normalized growth: 0.464 (active)
S. cerevisiae deletion strains, locus YER167W, strain BCK2, hits give low values
  normalized growth: 0.288 (active)
S. cerevisiae deletion strains, locus YGL078C, strain dbp3, hits give low values
  normalized growth: 0.238 (active)
S. cerevisiae deletion strains, locus YGL086W, strain mad1, hits give low values
  normalized growth: 0.267 (active)
S. cerevisiae deletion strains, locus YGL248W, strain PDE1, hits give low values
  normalized growth: 0.331 (active)
[7]
  normalized growth: 0.437 (active)
S. cerevisiae deletion strains, locus YGR135W, strain pre9, hits give low values
  normalized growth: 0.234 (active)
[8]
  normalized growth: 0.197 (active)
S. cerevisiae deletion strains, locus YGR252W, strain gcn5, hits give low values
  normalized growth: 0.508 (active)
[9]
  normalized growth: 0.478 (active)
S. cerevisiae deletion strains, locus YHR079C, strain IRE1 (second series), hits give low values
  normalized growth: 0.186 (active)
S. cerevisiae deletion strains, locus YHR094C, strain hxt1, hits give low values
  normalized growth: 0.275 (active)
S. cerevisiae deletion strains, locus YHR129C, strain ARP1, hits give low values
  normalized growth: 0.481 (active)
S. cerevisiae deletion strains, locus YHR200W, strain rpn10, hits give low values
  normalized growth: 0.376 (active)
S. cerevisiae deletion strains, locus YIL066C, strain RNR3, hits give low values
  normalized growth: 0.468 (active)
S. cerevisiae deletion strains, locus YIL073C, strain SPO22, hits give low values
  normalized growth: 0.39 (active)
S. cerevisiae deletion strains, locus YIL125W, strain kgd1, hits give low values
  normalized growth: 0.185 (active)
S. cerevisiae deletion strains, locus YIR030C, strain dcg1, hits give low values
  normalized growth: 0.26 (active)
S. cerevisiae deletion strains, locus YJL095W, strain BCK1, hits give low values
  normalized growth: 0.287 (active)
S. cerevisiae deletion strains, locus YJL134W, strain LCB3, hits give low values
  normalized growth: 0.605 (active)
S. cerevisiae deletion strains, locus YJL168C, strain set2, hits give low values
  normalized growth: 0.541 (active)
S. cerevisiae deletion strains, locus YJL187C, strain SWE1 (second series), hits give low values
  normalized growth: 0.345 (active)
[11]
  normalized growth: 0.267 (active)
[12]
  normalized growth: 0.52 (active)
S. cerevisiae deletion strains, locus YKL009W, strain mrt4, hits give low values
  normalized growth: 0.381 (active)
S. cerevisiae deletion strains, locus YKL068W, hits give low values
  normalized growth: 0.433 (active)
S. cerevisiae deletion strains, locus YKL085W, strain MDH1 (second series), hits give low values
  normalized growth: 0.214 (active)
S. cerevisiae deletion strains, locus YKL085W, strain MDH1, hits give low values
  normalized growth: 0.214 (active)
[30]
  normalized growth: 0.446 (active)
S. cerevisiae deletion strains, locus YKR001C, strain vps1, hits give low values
  normalized growth: 0.189 (active)
[13]
  normalized growth: 0.45 (active)
S. cerevisiae deletion strains, locus YLR058C, strain SHM2, hits give low values
  normalized growth: 0.398 (active)
S. cerevisiae deletion strains, locus YLR102C, strain apc9, hits give low values
  normalized growth: 0.28 (active)
[16]
  normalized growth: 0.516 (active)
S. cerevisiae deletion strains, locus YLR268W, strain sec22, hits give low values
  normalized growth: 0.174 (active)
S. cerevisiae deletion strains, locus YLR330W, strain CHS5, hits give low values
  normalized growth: 0.388 (active)
S. cerevisiae deletion strains, locus YLR342W, strain FKS1 (second series), hits give low values
  normalized growth: 0.573 (active)
S. cerevisiae deletion strains, locus YLR371W, strain rom2, hits give low values
  normalized growth: 0.505 (active)
S. cerevisiae deletion strains, locus YLR418C, strain cdc73, hits give low values
  normalized growth: 0.468 (active)
S. cerevisiae deletion strains, locus YML016C, strain PPZ1, hits give low values
  normalized growth: 0.364 (active)
S. cerevisiae deletion strains, locus YML032C, strain rad52, hits give low values
  normalized growth: 0.238 (active)
S. cerevisiae deletion strains, locus YML124C, strain tub3, hits give low values
  normalized growth: 0.302 (active)
S. cerevisiae deletion strains, locus YMR078C, strain ctf18, hits give low values
  normalized growth: 0.352 (active)
S. cerevisiae deletion strains, locus YMR223W, strain ubp8, hits give low values
  normalized growth: 0.22 (active)
[19]
  normalized growth: 0.619 (active)
S. cerevisiae deletion strains, locus YMR307W, strain GAS1, hits give low values
  normalized growth: 0.671
S. cerevisiae deletion strains, locus YNL067W, strain RPL9B, hits give low values
  normalized growth: 0.353 (active)
[20]
  normalized growth: 0.29 (active)
[21]
  normalized growth: 0.504 (active)
S. cerevisiae deletion strains, locus YNL233W, strain BNI4, hits give low values
  normalized growth: 0.419 (active)
S. cerevisiae deletion strains, locus YNL250W, strain rad50, hits give low values
  normalized growth: 0.246 (active)
S. cerevisiae deletion strains, locus YNL271C, strain bni1, hits give low values
  normalized growth: 0.188 (active)
S. cerevisiae deletion strains, locus YNL298W, strain CLA4, hits give low values
  normalized growth: 0.319 (active)
S. cerevisiae deletion strains, locus YNL307C, strain MCK1, hits give low values
  normalized growth: 0.0999 (active)
[23]
  normalized growth: 0.457 (active)
S. cerevisiae deletion strains, locus YNR052C, strain pop2, hits give low values
  normalized growth: 0.11 (active)
[25]
  normalized growth: 0.495 (active)
S. cerevisiae deletion strains, locus YOL012C, strain htz1
  normalized growth: 0.224
S. cerevisiae deletion strains, locus YOL147C, strain pex11, hits give low values
  normalized growth: 0.27 (active)
S. cerevisiae deletion strains, locus YOR061W, strain CKA2, hits give low values
  normalized growth: 0.483 (active)
S. cerevisiae deletion strains, locus YOR069W, strain VPS5, hits give low values
  normalized growth: 0.447 (active)
S. cerevisiae deletion strains, locus YOR136W, strain idh2, hits give low values
  normalized growth: 0.272 (active)
S. cerevisiae deletion strains, locus YOR144C, strain elg1, hits give low values
  normalized growth: 0.352 (active)
S. cerevisiae deletion strains, locus YOR184W, strain ser1, hits give low values
  normalized growth: 0.152 (active)
S. cerevisiae deletion strains, locus YOR316C, strain cot1, hits give low values
  normalized growth: 0.359 (active)
[26]
  normalized growth: 0.448 (active)
[27]
  normalized growth: 0.571 (active)
S. cerevisiae deletion strains, locus YPR119W, strain clb2, hits give low values
  normalized growth: 0.335 (active)
S. cerevisiae deletion strains, locus YPR141C, strain kar3, hits give low values
  normalized growth: 0.272 (active)
S. cerevisiae deletion strains, locus YPR163C, strain tif3, hits give low values
  normalized growth: 0.307 (active)
S. cerevisiae deletion strains, locus YPR167C, strain met16, hits give low values
  normalized growth: 0.392 (active)
S. cerevisiae deletion strains, strain wtn01, hits give low values
  normalized growth: 0.212 (active)
[29]
  normalized growth: 0.351 (active)
